Only some compounds are listed: those with a hit (about 2.8% of all), similar ones and a draw of the others.
PI5P4K alpha inh = blocks human PI5P4K alpha kinase activity; P48426; PI5P4Kalpha enzyme, ADP-Glo luminescence, 60 min; active compounds read low; max response, %; 330,000 compounds, 1.2% hits; AID 652105; active = max response of -50% or lower; inconclusive = between -30% and -50%; inactive = -30% or higher; note: value at the top dose of about 77 µM; % is set by controls: 0 for no effect and ±100 for the full control effect
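Compounds were pin-transferred onto PI5P4Kalpha and substrate in HEPES pH 7.4 buffer with EGTA, CHAPS and 5% DMSO. ATP (5 microM final) started the reaction, which ran 60 minutes at room temperature before ADP-Glo detection.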
POLK inh = blocks human DNA polymerase kappa activity; 400,000 compounds, 0.53% hits; purified Pol kappa, fluorescent DNA synthesis assay, 10 min; Potency, µM (doses to about 107 µM), inactives show top-dose activity, negative = inhibition, most hits filed as inhibitors; AID 588579; Q9UBT6; note: potency is the fitted concentration of half-maximal effect; % is set by controls: 0 for no effect and ±100 for the full control effect
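Here, compound and 10 nM enzyme are combined for 15 min at room temperature; adding 50 nM substrate (final) starts DNA synthesis, tracked by fluorescence at 0 and 10 min against buffer-only wells.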
WRN inhibitor = WRN helicase (human) inhibition; Q14191; Potency, µM (highest dose often 114 µM), without a hit: at the highest dose activity change, negative = inhibition, hits mostly inhibitors; 360,000 compounds, 0.46% hits; WRN helicase unwinding, fluorescent forked duplex, kinetic; AID 651768; note: potency is the fitted concentration of half-maximal effect; % is set by controls: 0 for no effect and ±100 for the full control effect; nearly all actives have a fitted effect of over 55% in size
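Kinetic fluorescence helicase assay: unwinding of a quenched forked DNA duplex (100 nM final) with 2 mM ATP final raises red fluorescence (525/598 nm). Compounds sat 15 min at room temperature with 20 nM WRN beforehand.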
Pol beta inh = blocks human DNA polymerase beta activity; AID 485314; Pol beta primer extension/strand displacement, fluorescence kinetic; Potency, µM (top dose mostly 114 µM), for inactives: top-dose activity change, negative = inhibition, usual class: inhibitors; 340,000 compounds, 1.3% hits; P06746; note: potency is the fitted concentration of half-maximal effect; % is set by controls: 0 for no effect and ±100 for the full control effect
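Homogeneous kinetic assay of primer extension and strand displacement by 10 nM Pol beta, preincubated 15 min at room temperature with compound before 50 nM substrate (final) was added. Read at 0 and 10 min; four-parameter Hill fit.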
Pol eta inh = inhibitors of human DNA polymerase eta; 390,000 compounds, 1.2% hits; recombinant Pol eta, fluorescent DNA replication assay; Potency, µM (highest dose often 114 µM), for inactives: top-dose activity change, negative = inhibition, usual class: inhibitors; AID 588591; Q9Y253; note: potency is the fitted concentration of half-maximal effect; % is set by controls: 0 for no effect and ±100 for the full control effect
Target sequence (Q9Y253 whole entry, looked up): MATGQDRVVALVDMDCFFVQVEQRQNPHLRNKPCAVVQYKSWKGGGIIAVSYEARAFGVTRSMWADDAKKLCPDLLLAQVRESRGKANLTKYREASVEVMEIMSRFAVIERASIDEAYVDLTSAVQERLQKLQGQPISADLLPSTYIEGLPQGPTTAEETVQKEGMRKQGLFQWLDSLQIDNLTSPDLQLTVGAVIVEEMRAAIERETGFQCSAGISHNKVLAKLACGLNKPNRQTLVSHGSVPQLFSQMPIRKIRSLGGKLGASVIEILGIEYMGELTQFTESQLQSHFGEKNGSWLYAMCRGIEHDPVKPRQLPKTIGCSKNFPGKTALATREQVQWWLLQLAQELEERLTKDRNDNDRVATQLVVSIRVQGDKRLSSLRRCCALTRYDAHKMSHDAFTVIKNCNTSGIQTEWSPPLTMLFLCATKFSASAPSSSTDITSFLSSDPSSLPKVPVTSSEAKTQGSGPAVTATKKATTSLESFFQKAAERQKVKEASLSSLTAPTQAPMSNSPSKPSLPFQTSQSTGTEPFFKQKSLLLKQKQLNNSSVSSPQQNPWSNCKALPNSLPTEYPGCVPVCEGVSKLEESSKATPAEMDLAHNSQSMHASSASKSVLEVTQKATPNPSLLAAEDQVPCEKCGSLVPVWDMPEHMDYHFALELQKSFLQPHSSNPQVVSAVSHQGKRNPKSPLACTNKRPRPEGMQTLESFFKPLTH
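Pol eta at 10 nM preincubated with compounds 15 min at room temperature; reaction started with fluorescent substrate (50 nM final) and read kinetically at 0 and 10 min.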
POLI inh = DNA polymerase iota (human) inhibition; Q9UNA4; Pol iota fluorescent replication assay, 10 min; Potency, µM (doses to about 115 µM), inactives show at the highest dose activity, negative = inhibition, usual class: inhibitors; 390,000 compounds, 1% hits; note: potency is the fitted concentration of half-maximal effect
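Pol iota at 10 nM preincubated 15 min with compounds at room temperature; reaction started with fluorescent substrate, 50 nM final. Fluorescence read kinetically at 0 and 10 min; buffer-only wells as negative control.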
The depositor's hits bear a star; ? = inconclusive; nt = no result given; [ ] = another dose, or the depositor's remark. Unless noted, calls come from the whole dose curve; as a rule, active = well fitted curve in the direction sought with a large enough effect; inconclusive = small, poorly fitted or top-dose-only effect, or another doubt; inactive = no such curve, though single readings can be large; an effect the other way counts as inactive or inconclusive.

SMILES	PI5P4K alpha inh	POLK inh	WRN inhibitor	Pol beta inh	Pol eta inh	POLI inh
O=C(Nc1cc(-c2nc3cc(Cl)ccc3o2)ccc1Cl)c1cc2ccccc2o1	nt	8%	nt	-2%	-14%	-11%
Cc1cccc(NC(=S)N(CCCN2CCOCC2)C(C)c2cc3ccccc3o2)c1C (stereo unspecified)	1	-7%	-5%	1%	-15%	-2%
CCOc1ccccc1NC(=O)Cn1ncc2c([nH]c3ccccc32)c1=O	nt	3%	nt	3%	-7%	20%
CCC(C)NC(=O)CSc1nnc(-c2cc(OC)c(OC)c(OC)c2)c(-c2cc(OC)c(OC)c(OC)c2)n1 (stereo unspecified)	0	4%	-1%	5%	-17%	24%
N#CC1=C2SCN(Cc3ccco3)CN2C(=O)CC1c1cccc2ccccc12 (stereo unspecified)	-60*	-25%	-27%	45µM*	-15%	?
COc1ccc(C(=O)C[n+]2ccc(Cl)c3ccc(Cl)cc32)cc1	nt	0%	nt	nt	nt	-11%
COc1ccc(C(=O)Nc2ccccc2-c2nc3ccccc3s2)cc1OC	nt	-10%	nt	2%	-16%	-4%
CC(C)CCNC(=O)c1cc(-c2cccnc2)nc2ccc(S(=O)(=O)N3CCC(C)CC3)cc12	nt	-10%[60.1 µM]	nt	-10%	-15%	12%
CCN(CC)CCCNC(=O)c1ccc2c(c1)N(Cc1c(F)cccc1Cl)C(=O)c1ccccc1S2	nt	-9%	nt	3%	-15%	18%
CCOc1cc(C2C(C#N)=C(N)Oc3n[nH]c(-c4ccccc4)c32)ccc1O (stereo unspecified)	?	-2%	17%	37%	1%	25µM*
COc1ccc(OC)c(N=c2ssnc2Cl)c1	-64*	-10%	56µM*	1%	-10%	?
O=C(O)c1cccc(NC(=S)N/N=C/c2ccccn2)c1	?	8%	4%	-26%	10%	2%
O=C(CSC1=NC(=O)C(c2ccccc2)C(=O)N1)Nc1ccccc1[N+](=O)[O-] (stereo unspecified)	-22	?	-10%[11.6 µM]	?	50µM*	?
CNCc1ccccc1Sc1cc(O)ccc1O	?	-16%	32µM*	6%	-18%	?
O=[S+]([O-])([O-])c1ccc2c(c1)cc([S+](=O)([O-])[O-])c1nn(-c3ccc(/C=C/c4ccc(-n5nc6c([S+](=O)([O-])[O-])cc7cc([S+](=O)([O-])[O-])ccc7c6n5)cc4[S+](=O)([O-])[O-])c([S+](=O)([O-])[O-])c3)nc12	nt	10µM*	nt	nt	nt	?
COc1ccc(C)cc1NC(=O)c1ccc2c(SCC(=O)O)c3c(nc2c1)CCCC3	-3	-7%	-9%	-9%	12%	-15%
Cc1nnc(N/N=C/c2c(Cl)cccc2Cl)n1N	-7	5%	-12%	-10%	-18%	11µM*
COc1cc(/C=N/NC(=O)c2ccncc2)ccc1OC(C)=O	0	5%	-1%	28%	-13%	0%
CCc1cccc(C)c1NS(=O)(=O)c1ccc2c(c1)NC(=O)C(C)C(=O)N2 (stereo unspecified)	nt	-5%[60.1 µM]	nt	-10%	-17%	9%
Cc1cc2c(=O)cc(-c3ccccc3)oc2c(C(=O)O)c1C	7	nt	-4%[57.1 µM]	nt	nt	nt
Cc1nn2c(=O)cc(COC(=O)c3ccccc3NC(=O)C(C)C)nc2s1	nt	-3%[60.1 µM]	nt	0%	79µM*	13%
c1ccc(-c2cc(-c3ccccc3)c3c(n2)-c2ccccc2OC3)cc1	nt	-1%	nt	32%	-15%	-4%
O=C(CN1CCN(S(=O)(=O)c2ccc(Cl)cc2)CC1)c1ccc(O)c(O)c1	1	20µM*	-30%	?	?	14µM*
O=C(Nc1cccc(F)c1)N1CCc2nc(NCc3cccc(Oc4ccccc4)c3)ncc2C1	-3	nt	4%[57.1 µM]	nt	nt	nt
N#Cc1c(-c2ccccc2)cc(-c2ccccc2)nc1SCC(=O)NCC(=O)O	2	-5%	-29%	50µM*	-9%	6%
SMILES	PI5P4K alpha inh	POLK inh	WRN inhibitor	Pol beta inh	Pol eta inh	POLI inh
Cc1[nH]c2ccccc2c1N=Nc1ccccc1C(=O)O	?	?	?	32µM*	35µM*	?
COc1cccc(-c2ccc3c(c2)O[C@@H](CN(C)C(=O)C2CCOCC2)[C@H](C)CN([C@H](C)CO)S3(=O)=O)c1	-3	nt	11%	nt	-14%	nt
O=C1C(Nc2ccccc2)=CC(=O)c2ncccc21	nt	-10%[12 µM]	nt	nt	nt	nt
COc1ccc(OC)c(NC(=O)CN2C(=O)C(C)N(c3ccc(C)cc3)C2=O)c1 (stereo unspecified)	-4	11%	-7%	nt	-13%	16%
Cc1ccc(S(=O)(=O)N2CC=C(c3c(C)n(C)c4ccccc34)CC2)cc1	-3	-6%	79µM*	-3%	-18%	-9%
Cc1ccccc1OCC(=O)OCC(=O)Nc1ccc2c(c1)OCCO2	0	-4%	-3%	nt	-3%	13µM*
Cc1cccc(-n2cnc3c(c2=O)c2nc4ccccc4nc2n3Cc2ccco2)c1	-27	-5%	-21%	40µM*	?	?
COC(=O)c1ccc(NC(=O)Cn2c(=O)oc3ccccc32)cc1	nt	-2%	nt	?	-18%	-10%
O=C(NCc1ccco1)C1CC(O)CN1C(=O)Nc1ccccc1 (stereo unspecified)	-1	-12%	-4%[57.1 µM]	10%	-14%	70%
O=C(O)CCc1ccc(-c2cccs2)n1NC(=O)c1cccs1	-2	3%	2%	?	-20%	0%
O=C(N/N=C/c1ccc(OC(=O)c2cccs2)cc1)c1ccccn1	-6	-11%	15%	35%	-3%	16%
O=C(Nc1ccc(-c2cn3ccccc3n2)cc1)c1cccs1	-10	?	-10%[11.6 µM]	10µM*	?	?
Cc1cccc(-n2c(O)c(C=Nc3ccccc3O)c3ccccc3c2=O)n1	0	?	?	-32%	45µM*	?
NC(=O)C1(N2CCCCC2)CCN(C(=S)Nc2cc(F)cc(F)c2)CC1	-4	-10%	-3%	0%	2%	11%
CC1=C(C(=O)Nc2ccccc2)C(c2ccc(Cl)cc2)n2c(s/c(=C/c3cccc(OCC(=O)O)c3)c2=O)=N1 (stereo unspecified)	?	-13%	?	79µM*	56µM*	?
O=C(O)c1ccc(COc2ccccc2/C=C2\NC(=O)N(Cc3ccccc3)C2=O)cc1	-17	-18%	-14%	-5%	5%	29%
CC(C)(C)N/N=C/c1cc(Cl)cc([N+](=O)[O-])c1O	-28	-9%	-17%	35µM*	?	-1%
NC(=S)N=Nc1c(O)[nH]c2ccc(F)cc12	-10	-4%	-17%	28%	-15%	32%
O=[N+]([O-])c1ccccc1/C=C/C=N/n1c(-c2cc(-c3ccccc3)n[nH]2)n[nH]c1=S	?	-16%	-18%	10µM*	32µM*	?
CCOc1ccc(CNC(=O)c2ccc3c(Cl)c4c(nc3c2)CCCC4)cc1	nt	-5%	nt	17%	-13%	13%
